Measured values from PubChem BioAssay (NCATS).
A number with no mark means an inactive call. Calls follow the shape of the dose curve; as a rule, active = well fitted curve in the direction sought with a large enough effect; inconclusive = small, poorly fitted or top-dose-only effect, or effect the other way, or another doubt; inactive = no such curve, though single readings can be large or run the other way.

Assay: Inducers of the Endoplasmic Reticulum Stress Response (ERSR) in human glioma: Validation (AID 504836); also: 0% is about no effect
Details: human glioma cells, ER stress response reporter; series mostly up to 38.3 µM; activation: at the top concentration
Method in brief: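 Stably transfected U87-MG glioma cells carrying a GRP78-based luciferase sensor; 16 h compound incubation. Luminescence end-point read 10 min after Bright-Glo addition at room temperature.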

| SMILES | activation |
| --- | --- |
| O=C1NCN(c2ccccc2)C12CCN(CCCC(c1ccc(F)cc1)c1ccc(F)cc1)CC2 | 0.483% |
| NC1=NCC2c3ccccc3Cc3ccccc3N12 (centres undefined) | -2.63% |
| CN(C(=O)CCCOc1ccc2[nH]c(=O)ccc2c1)C1CCCCC1 | 7.38% |
| O=C(O)CP(=O)(O)O | -2.79% |
| CN(C)C(=O)Oc1cccc([N+](C)(C)C)c1 | 0.849% |
| Cc1nc2sccn2c(=O)c1CCN1CCC(=C(c2ccc(F)cc2)c2ccc(F)cc2)CC1 | -1.34% |
| C[C@]12CCC(=O)C=C1CC[C@@H]1[C@@H]2CC[C@@]2(C)[C@H]1CC[C@]2(O)C(=O)CO | -5.7% |
| CC(C)NCC(O)COc1ccc(COCCOC(C)C)cc1 (centres undefined) | -3.31% |
| COc1cc(C(=O)OCCCN2CCCN(CCCOC(=O)c3cc(OC)c(OC)c(OC)c3)CC2)cc(OC)c1OC | 6.01% |
| COc1ccc2c(c1OC)C(=O)O[C@@H]2[C@H]1c2c(cc3c(c2OC)OCO3)CCN1C | -0.374% |
| CCCC(C(=O)OCCN(CC)CC)(c1ccccc1)c1ccccc1 | -1.67% |
| CCCCNc1c(C(=O)OCC)c(C)nc2c1cnn2CC | -1.43% |
| CN(C)CCCN1c2ccccc2Sc2ccccc21 | 1.49% |
| CC(C(=O)O)c1ccc(CC2CCCC2=O)cc1 (centres undefined) | -0.237% |
| CCCOc1ccccc1-c1nc2n[nH]nc2c(=O)[nH]1 | -3.22% |
| Cn1c(=O)c2c(ncn2C)n(C)c1=O | -2.4% |
| NCCc1cnc[nH]1 | 0.566% |
| CNC[C@H](O)c1ccc(O)c(O)c1 | -2.6% |
| CCc1cccc2c3c([nH]c12)C(CC)(CC(=O)O)OCC3 (centres undefined) | -5.32% |
| C=Cc1c(C)c2cc3[nH]c(cc4nc(cc5nc(cc1[nH]2)C(C)=C5CCC(=O)O)C(CCC(=O)O)=C4C)c(C)c3C=C | -1.14% |

| SMILES | activation |
| --- | --- |
| CSc1ccc(C(=O)c2[nH]c(=O)[nH]c2C)cc1 | -0.0656% |
| CN(C)CCCN1c2ccccc2Sc2ccc(C(F)(F)F)cc21 | -0.601% |
| C[N+](C)(C)CCOC(=O)CCC(=O)OCC[N+](C)(C)C | -3.18% |
| OCCN1CCN(CCCN2c3ccccc3C=Cc3ccccc32)CC1 | 0.534% |
| COc1ccccc1N1CCN(CC(O)COc2cccc3ccccc23)CC1 (centres undefined) | -1.88% |
| CCCn1cnc2c1c(=O)n(CCCCC(C)=O)c(=O)n2C | -1.37% |
| O=C1N(c2ccccc2)c2ccccc2C1(Cc1ccncc1)Cc1ccncc1 | -1.14% |
| O=C(CCCN1CCC(O)(c2cccc(C(F)(F)F)c2)CC1)c1ccc(F)cc1 | -2.64% |
| c1cc(CN2CCCCC2)cc(OCCCNc2nc3ccccc3s2)c1 | 1.93% |
| C[n+]1cc2c3c(ccc2c2ccc4cc5c(cc4c21)OCO5)OCO3 | -11.7% |
| O=C(O)CCc1nc(-c2ccccc2)c(-c2ccccc2)o1 | -3.59% |
| CN(C)C/C=C(/c1ccc(Br)cc1)c1cccnc1 | -4.95% |
| c1cnc(N2CCN(Cc3ccc4c(c3)OCO4)CC2)nc1 | 1.07% |
| Cc1cc(C(C)(C)C)c(O)c(C)c1CC1=NCCN1 | 0.919% |
| CC(C)(C)c1ccc(C(O)CCCN2CCC(C(O)(c3ccccc3)c3ccccc3)CC2)cc1 (centres undefined) | -11.4% |
| COCC(=O)O[C@]1(CCN(C)CCCc2nc3ccccc3[nH]2)CCc2cc(F)ccc2[C@@H]1C(C)C | -6.25% |
| CCNC(=O)N1CCN(CCCC(c2ccc(F)cc2)c2ccc(F)cc2)CC1 | 2.1% |
| CCCCNc1cc(C(=O)O)cc(S(N)(=O)=O)c1Oc1ccccc1 | -1.23% |
| CCC(=O)c1ccc2c(c1)N(CCCN(C)C)c1ccccc1S2 | -0.121% |
